Over roughly 35,000 sequences, “fluorescence intensity (a.u.)” has its median near 10,000; the highest 2% begin near 52,000. The sample holds the highest values, similar sequences and a random draw of the others, so the mix is not that of the screen.

The assay concerns the target T1, OsWOX13 (Oryza sativa, UniProt Q5QMM3 1-267).
T1 sequence: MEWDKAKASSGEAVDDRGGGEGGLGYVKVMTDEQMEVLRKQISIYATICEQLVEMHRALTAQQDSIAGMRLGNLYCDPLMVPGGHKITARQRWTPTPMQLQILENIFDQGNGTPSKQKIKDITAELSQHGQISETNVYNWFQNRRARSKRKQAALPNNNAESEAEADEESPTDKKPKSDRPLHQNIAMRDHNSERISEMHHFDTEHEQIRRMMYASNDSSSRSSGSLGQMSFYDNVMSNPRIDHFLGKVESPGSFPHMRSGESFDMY
The experiment in a line: protein-binding microarray (RPBM); PBS, 2% BSA, 51.3 ng/ul salmon testes DNA, 50 uM zinc acetate, 200 nM TF, 25 C, 1 h; high values mean tight binding. The settings on record: protein: recombinant; tags: N-terminal polyhistidine and DsRed monomer fusion (pET32a); label: CyDye5-dUTP incorporated in the synthesized complementary strand; 3' TTTTT single-stranded linker to array surface; dsDNA, one strand shown. Put shortly: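 In PBS with 2% BSA, salmon testes DNA and 50 µM zinc acetate, 200 nM protein was incubated on a custom Agilent array at 25 °C for 1 h and then washed off. The array had been made double-stranded by primer extension with Cy5-dUTP and blocked with 2% BSA. The proteins were transcription factors fused N-terminally to polyhistidine and DsRed, expressed in E. coli BL21-CodonPlus and purified on Ni–NTA. The binding signal is per-feature fluorescence intensity (arbitrary units) from an Axon 4000B scanner.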
Turning to “TATAATTTAAATTCAAATTTGAATCGGGTATGTAAACTTTCGGAGTCACCTAGTGCAG”, the binding signal was 15500 fluorescence intensity (a.u.). As for “TCATGAAATTAATAGGATGCCACGTCGACTTGGTTGTTCCCGGAGTCACCTAGTGCAG”, the binding signal is 3510 fluorescence intensity (a.u.). The result for “ATAAATTTATAGGTAAAACTTTTATATAGATGTTCTTGGTCGGAGTCACCTAGTGCAG” reads 15300 fluorescence intensity (a.u.). For “TGAAATTGGAATGATGTGAAGGAAAAGTTGGAAGTTTGTGCGGAGTCACCTAGTGCAG”, the binding signal was 20700 fluorescence intensity (a.u.). The result for “CTAATTACTATCCATCATGTTTCTGTGGACGCGCGGCTCACGGAGTCACCTAGTGCAG” reads 9700 fluorescence intensity (a.u.). For the sequence “TCTCTATAATTAAACATTCCAATTTCGAAAATGTTGTTAGCGGAGTCACCTAGTGCAG”, the binding signal was 8580 fluorescence intensity (a.u.). Consider “AAGTTTCAAAATTTAAATTTTGACCGCATGCAGCTGATAACGGAGTCACCTAGTGCAG”, for which the binding signal is 4610 fluorescence intensity (a.u.).

For “ACGTTATTAATTACTTAGTACTACTATGAGTTAACTATGGCGGAGTCACCTAGTGCAG”, the binding signal is 18500 fluorescence intensity (a.u.). For “CCTGATTCTGATTGGCGCCAACGTACGTACTGTACATGCGCGGAGTCACCTAGTGCAG”, the binding signal was 56900 fluorescence intensity (a.u.). In the case of “TATTGATTGATTGGTTAGTACTACAGTACTGTAGGAGTGGCGGAGTCACCTAGTGCAG”, the binding signal was 64700 fluorescence intensity (a.u.). Turning to “ATTTGATTGTATATTGTACTAGTGCTACTACTACGTGGAGCGGAGTCACCTAGTGCAG”, the binding signal is 60400 fluorescence intensity (a.u.). Turning to “ACTTGTATATTTGTGGATTGATACATTACATATTGATCTACGGAGTCACCTAGTGCAG”, the binding signal is 5160 fluorescence intensity (a.u.). For the sequence “GTACAGTGTACTTGATTGAGTTGACAGTCATACTCTACTACGGAGTCACCTAGTGCAG”, the binding signal was 18500 fluorescence intensity (a.u.).

On to “CACCATTGCATGATTGCATCTGCATCACTGCATGCCAACGCGGAGTCACCTAGTGCAG”, for which the binding signal is 5680 fluorescence intensity (a.u.). Turning to “TGGGCCTGATTAACATGTGCTGTAGAATCGTACAACTGTGCGGAGTCACCTAGTGCAG”, the binding signal was 7530 fluorescence intensity (a.u.). The result for “CAGTGTGATTGACTGTTGAGGCGGAGTCGGAGCTGCTTGTCGGAGTCACCTAGTGCAG” reads 50900 fluorescence intensity (a.u.); that for “GCTTAATTGGTTAGTGGACTAGTATATAGTAGTACTGTATCGGAGTCACCTAGTGCAG”, 46500 fluorescence intensity (a.u.). The result for “CATTGATTGACATTGTTGAGGCAGTACTGTTACAGTTGAGCGGAGTCACCTAGTGCAG” reads 59400 fluorescence intensity (a.u.). For the sequence “TTAGATTGGGACAGTACGTAGGAATTGGTTGATTTCCGGGCGGAGTCACCTAGTGCAG”, the binding signal was 16300 fluorescence intensity (a.u.). With “CTATTGATTTCTGCTGCTACTTTTCTATACTGTATTTTGTCGGAGTCACCTAGTGCAG”, the binding signal is 15500 fluorescence intensity (a.u.). “AAAGGGTTAATTTGTCAAATTTTCGGGCTTTAGTGAAAAGCGGAGTCACCTAGTGCAG”: the binding signal was 12700 fluorescence intensity (a.u.). For the sequence “TCAAACTTACATAATTTACATGCCATGTTATCCAATATGCCGGAGTCACCTAGTGCAG”, the binding signal was 11100 fluorescence intensity (a.u.).

For the sequence “GGAAAGACAGATTGAAGAAGCTGGGGTTCAAACCCAGGATCGGAGTCACCTAGTGCAG”, the binding signal was 10300 fluorescence intensity (a.u.). For “ATGTCGACATACGTAATTAATGTACACTCAGAACATGTCGCGGAGTCACCTAGTGCAG”, the binding signal is 4870 fluorescence intensity (a.u.). Turning to “TAAAACTATTTAATTACCAAACTATTCACGTGATGAGATGCGGAGTCACCTAGTGCAG”, the binding signal was 14900 fluorescence intensity (a.u.). For the sequence “CTAATCTAATCATCGGATTAGGAAATAAGTAAGCAAACAACGGAGTCACCTAGTGCAG”, the binding signal is 6880 fluorescence intensity (a.u.). On to “TCTATAAATTGAACATGTTTCAAACCAGGCTTGCAAGTTGCGGAGTCACCTAGTGCAG”, for which the binding signal was 15500 fluorescence intensity (a.u.).

With “AGTTTCCTAATCTATTATATGATAGTACTCGGTCGGAGCTCGGAGTCACCTAGTGCAG”, the binding signal is 3210 fluorescence intensity (a.u.). For “ATTTAACTGTATAAACAATTAATAACAAGAATTGTGTATACGGAGTCACCTAGTGCAG”, the binding signal is 16100 fluorescence intensity (a.u.). For the sequence “AGTAATTTACTTGCTAGCTTGCAACTATTTCTTAGTACATCGGAGTCACCTAGTGCAG”, the binding signal was 3460 fluorescence intensity (a.u.). “CATCCTCATTAACGGCAGATTAATACTATTTAGTCCATCTCGGAGTCACCTAGTGCAG”: the binding signal was 3220 fluorescence intensity (a.u.). The result for “AAACTGATTGACGGTTTTCTTTCTAAAACTGATTTTCAGGCGGAGTCACCTAGTGCAG” reads 43200 fluorescence intensity (a.u.). Consider “AAGTTGATTACTTAAACTGATTGACAGGGAGGCGGTTGAACGGAGTCACCTAGTGCAG”, for which the binding signal was 56600 fluorescence intensity (a.u.). The result for “AAATTTTGATTTTAAAACTTAATTGTAAAGTTGACTTTAACGGAGTCACCTAGTGCAG” reads 9040 fluorescence intensity (a.u.); that for “TATATATATATATATATATATATACCCACGTGAGGACGTACGGAGTCACCTAGTGCAG”, 31500 fluorescence intensity (a.u.); that for “ACGTAATTATAATTTATTTTGTTATGAGTTGGTTTATCACCGGAGTCACCTAGTGCAG”, 62600 fluorescence intensity (a.u.). In the case of “ACGTAATTATAGCTTATTTTGTTATGAGTTATTTTATCACCGGAGTCACCTAGTGCAG”, the binding signal is 24500 fluorescence intensity (a.u.). “AATTGATGATGAAATAATGAATGATATTTGACAAGGAGCTCGGAGTCACCTAGTGCAG”: the binding signal is 17300 fluorescence intensity (a.u.). Take “GGCAGCAAGACCAATTTTAATTGAAGACCACGGAAGGAGCCGGAGTCACCTAGTGCAG”: the binding signal is 3450 fluorescence intensity (a.u.). In the case of “GTGAAAATGATTGGTCTTTTGATTAACATATGCAGCTTATCGGAGTCACCTAGTGCAG”, the binding signal is 53300 fluorescence intensity (a.u.). The result for “TTAGTGCTTAAATGATTAATCTATGGTCTAAATTATCTTTCGGAGTCACCTAGTGCAG” reads 7610 fluorescence intensity (a.u.); that for “CACAATTTAATATGGTTATAATTGTAATCTCACATATCCTCGGAGTCACCTAGTGCAG”, 7610 fluorescence intensity (a.u.). In the case of “GTTGATTTAATTATGGTTAACCTCTCACAGTAATCCGGGTCGGAGTCACCTAGTGCAG”, the binding signal is 64800 fluorescence intensity (a.u.). With “ACGTAATTATAATTTATTTTATTATGAGTTGTTTTATCACCGGAGTCACCTAGTGCAG”, the binding signal is 37000 fluorescence intensity (a.u.). For “TGAAATGGTTAAATGATTTGGGTTGAAATATTATGAAAATCGGAGTCACCTAGTGCAG”, the binding signal was 3220 fluorescence intensity (a.u.). As to “ATAATTGATAATGAAGACCAAGGAAATGCTTCTTTGGTCCCGGAGTCACCTAGTGCAG”, the binding signal was 54300 fluorescence intensity (a.u.). Regarding “TTTGTTATAATTGATATTTAATTAATCATATGGTAATTACCGGAGTCACCTAGTGCAG”, the binding signal is 27800 fluorescence intensity (a.u.).

For “TGTAATTATAATTTATTTTGTGATGAGTTGTTTTATCACTCGGAGTCACCTAGTGCAG”, the binding signal was 55800 fluorescence intensity (a.u.). Regarding “GATATATGATTGACTCAAGTCTTATTGATAAACTTGGTCCCGGAGTCACCTAGTGCAG”, the binding signal was 57500 fluorescence intensity (a.u.).

As to “TATGTAATTATTATTTATTTTATTGTGATTTGATTCATCACGGAGTCACCTAGTGCAG”, the binding signal is 31400 fluorescence intensity (a.u.). “TTGATATTCTTTATATGATTATATAGGATTGGTCTCCCTCCGGAGTCACCTAGTGCAG”: the binding signal is 3530 fluorescence intensity (a.u.). Take “GCTTAATTAATTGATTCAGAAAATAAAATAGTGAAATAACCGGAGTCACCTAGTGCAG”: the binding signal is 33400 fluorescence intensity (a.u.). Turning to “ATGGTTTGACTTGGATAAACTGGATTCTTAACTCAAACCTCGGAGTCACCTAGTGCAG”, the binding signal was 3410 fluorescence intensity (a.u.). Take “GTAATTATAATTTATTTTGTTATGAGTTGTTTTATCACTCCGGAGTCACCTAGTGCAG”: the binding signal is 6220 fluorescence intensity (a.u.). As for “ACGTAATTATAATTATTTTATTGTGAGTTGTTTTATTACTCGGAGTCACCTAGTGCAG”, the binding signal was 26500 fluorescence intensity (a.u.).

As to “GTAATAATTGATTGGTTCAGAAATTAATCACTAATTGTCCCGGAGTCACCTAGTGCAG”, the binding signal was 65000 fluorescence intensity (a.u.). Regarding “TGTAATTATAATTTATTTTATTGTGATTTGATTTATCATCCGGAGTCACCTAGTGCAG”, the binding signal is 59800 fluorescence intensity (a.u.). The result for “TTATGTAATTATAATTTATTTTATTGTGACTTGATTTATCCGGAGTCACCTAGTGCAG” reads 34000 fluorescence intensity (a.u.); that for “AATAATTTGGTTAGTTATTGTTAAGGAGAAATTTGATTCCCGGAGTCACCTAGTGCAG”, 12500 fluorescence intensity (a.u.).

Source of the values: paper PMC7819943, “Rice protein-binding microarrays: a tool to detect cis-acting elements near promoter regions in rice”.
